Bioassay records: PubChem BioAssay, National Center for Advancing Translational Sciences (NCATS)
MCF10A rerep – A quantitative high throughput screen for small molecules that induce DNA re-replication in MCF 10a normal breast cells; AID 624296, 2012; 2.9% of 350,000 active; MCF 10A DNA re-replication, Hoechst nuclear intensity, 48 h; Potency, µM (series often up to 46.1 µM), inactives show top-dose activity, positive = re-replication, most hits filed as activators; further: % of control where 0% means no effect; nearly all actives have a fitted effect of over 50% in size
RORgamma inh – qHTS for inhibitors of ROR gamma transcriptional activity; Nuclear receptor ROR-gamma (Mus musculus), P51450; Drosophila S2 Gal4-RORgamma UAS-luciferase reporter, 20 h; Potency, µM (titrated, usually from 53.6 µM), inactives show at the highest dose activity change, negative = inhibition, actives largely listed as inhibitors; 5.4% of 310,000 active; AID 2551, 2010; further: on the % scale 0 is the no-effect control and ±100 the full control effect; nearly all actives have a fitted effect of over 60% in size
Target sequence (P51450 whole entry, looked up, the tested form may be a part): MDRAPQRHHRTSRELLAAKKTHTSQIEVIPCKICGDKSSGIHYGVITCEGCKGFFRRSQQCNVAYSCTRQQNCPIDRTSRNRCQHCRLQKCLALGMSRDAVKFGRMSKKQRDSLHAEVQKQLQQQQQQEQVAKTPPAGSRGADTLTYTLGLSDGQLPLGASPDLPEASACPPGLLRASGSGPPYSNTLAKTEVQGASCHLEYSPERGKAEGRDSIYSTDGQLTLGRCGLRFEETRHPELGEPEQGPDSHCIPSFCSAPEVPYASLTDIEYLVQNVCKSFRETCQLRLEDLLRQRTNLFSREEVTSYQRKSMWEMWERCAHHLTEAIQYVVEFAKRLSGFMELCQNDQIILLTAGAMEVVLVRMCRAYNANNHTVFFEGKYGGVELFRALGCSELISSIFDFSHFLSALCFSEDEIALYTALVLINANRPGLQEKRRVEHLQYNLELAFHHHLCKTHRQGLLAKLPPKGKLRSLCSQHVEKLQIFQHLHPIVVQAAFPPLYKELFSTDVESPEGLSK
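ROR gamma transcriptional activity was tracked as Gal4-UAS luciferase output in stably transfected Drosophila Schneider cells, with compound added 1 hr before 700 uM copper sulfate induction and a 20 hr ambient-temperature incubation.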
VP16 counter – VP16 counterscreen qHTS for inhibitors of ROR gamma transcriptional activity. Potency, µM (titrated, usually from 53.6 µM), without a hit: at the top dose activity, negative = inhibition, actives largely listed as inhibitors. Drosophila S2 Gal4-VP16 UAS-luciferase, luminescence, 20 h. 3.5% of 310,000 active;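 further: Gal4-VP16 expression switched on by copper sulfate through the metallothionein promoter; on the % scale 0 is the no-effect control and ±100 the full control effect; nearly all actives have a fitted effect of over 50% in size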
KB-V1 MDR tox – qHTS assay for MDR1-selective chemotherapeutics: Primary screen using the drug-selected MDR subline cells KB-V1 | KB-V1 MDR cells viability, CellTiter-Glo, 72 h | Potency, µM (titrated, usually from 46.1 µM), most hits filed as cytotoxic | 3.4% of 400,000 active | AID 1347076, 2019; further: on the % scale 0 is the no-effect control and ±100 the full control effect; nearly all actives have a fitted effect of over 60% in size
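Cells of the MDR subline KB-V1 are plated, dosed with compound at multiple concentrations, and incubated 72 h at 37 degrees C; CellTiter-Glo is then added and luminescence read after 10 min.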
KB-3-1 tox – qHTS assay for MDR1-selective chemotherapeutics: Primary screen using the parental adenocarcinoma cell KB-3-1; KB-3-1 viability, CellTiter-Glo ATP luminescence, 72 h; 1.4% of 400,000 active; Potency, µM (titrated, usually from 46.1 µM), most hits filed as cytotoxic; further: on the % scale 0 is the no-effect control and ±100 the full control effect; nearly all actives have a fitted effect of over 60% in size
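Multi-concentration cytotoxicity screen in KB-3-1 cells grown in DMEM lacking phenol red with 10% FBS. After 72 h at 37 °C with compound, ATP-dependent luminescence was recorded.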
SW480 rereplic – A quantitative high throughput screen for small molecules that induce DNA re-replication in SW480 colon adenocarcinoma cells; SW480 DNA re-replication, Hoechst DNA content imaging, 48 h; 1.8% of 340,000 active; Potency, µM (series often up to 46.1 µM), for the others: at the highest dose re-replication activation, hits mostly activators; further: % of control where 0% means no effect; nearly all actives have a fitted effect of over 55% in size
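Quantitative HTS format with DMSO vehicle controls; 48 hr drug incubation at 37 C, then 40 min Hoechst staining and scanning imager measurement at 405 nm excitation.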
The depositor's hits bear a star; i = inactive; ? = inconclusive; / = no result given; [ ] = dose if it differs, or a comment. Shown are actives, neighbours in structure and some others; about 10% of the full set was active somewhere. The call rests on the fitted dose curve; in most records, active means well fitted curve in the direction sought with a large enough effect; inconclusive means small, poorly fitted or top-dose-only effect, or another doubt; inactive means no such curve, though single readings can be large; an effect the other way counts as inactive or inconclusive. Potency means the concentration at half of the fitted maximal effect.

SMILES	MCF10A rerep	RORgamma inh	VP16 counter	KB-V1 MDR tox	KB-3-1 tox	SW480 rereplic
CCn1cc(C=C2C(=O)c3ccccc3C2=O)c2ccccc21	1.1%	15.2%	6.8%	i	i	-6.1%
COc1cccc(C(=O)Nc2sc3c(c2C#N)CCN(C(C)=O)C3)c1	4.61µM*	2.8%	-4.8%	?	5.17µM*	4.61µM*
CCn1cc(CNc2nc3nonc3nc2N2CCCCC2)cn1	-0.6%	7.08µM*	?	i	i	1.2%
Clc1nc(-c2ccccn2)nc2scc(-c3ccccc3)c12	?	4.9%[10 µM]	-3.5%	11.6µM*	?	?
NC(=O)Oc1ccc(Cc2ccccc2)cc1	6.2%	22.1%	5.1%	/	/	5.1%
COc1ccccc1C1C=C(c2ccccc2)Nc2nnnn21 (configuration not stated)	7.31µM*	-8.6%	4.2%	8.2µM*	13µM*	?
COc1cc(CCC(=O)Nc2ccc(Cl)c(C(F)(F)F)c2)cc(OC)c1OC	16.7%	36.4%	3.7%	16.4µM*	i	1.7%
Cc1ccccc1OCC(=O)NCC(=O)OCC(=O)c1ccc(F)cc1	/	/	/	i	i	/
CCOC(=O)c1ccc2nc(NC(=O)c3ccco3)sc2c1	20.6µM*	8.2%	3.4%	?	i	?
COc1ccc(CNC(=O)NC2CCCCC2)cc1	3.66µM*	0.3%	?	i	i	18.4µM*
COc1ccccc1C(=O)Nc1ccc2c(c1)CN(C(=O)CSC)CC2	11.6µM*	37.0%	5.0%	i	25.9µM*	?
Cc1ccc(-c2nc3cc(Cl)ccc3o2)cc1NC(=O)COc1ccc(F)cc1	/	/	/	i	i	/
Cc1nc2cc(-c3ccccc3)sc2c(=O)n1N	0.3%	0.708µM*	1.58µM*	i	3.66µM*	-11.6%
C[C@@](N)(C(=O)O)c1ccc(P(=O)(O)O)cc1	/	0.5%	1.8%	/	/	/
COc1ccc(-n2c(CNc3ccc(C)cc3)nnc2SCC(=O)Nc2nc(-c3ccccc3)cs2)cc1	14.6µM*	14.9%	-8.2%	i	i	?
Cc1cc(C)nc(N2CCC(C(=O)NCc3ccco3)CC2)n1	2.5%	13.3%	1.3%	16.4µM*	i	-7.2%
CCOC(=O)C1CCCN(C(=O)c2ccc3c(c2)N(C)C(=O)/C(=C/c2ccccc2Cl)S3)C1 (configuration not stated)	?	27.5%	-12.3%	?	?	?
O=[N+]([O-])c1ccc(Sc2ncccn2)c([N+](=O)[O-])c1	18.4µM*	7.94µM*	?	i	i	?
CCc1sc(Nc2ccc(C)cc2Br)nc1-c1cc2cccc(OC)c2oc1=O	/	/	/	i	i	/
O=C(CN1C(=O)C2CCCCN2c2ccc(C(=O)N3CCCC3)cc21)NCc1ccc(F)cc1 (configuration not stated)	/	/	/	i	i	/
Cn1c(=O)n(Cc2ccc(Cl)cc2)c(=O)c2c1nc1n2CCN1Cc1ccco1	6.5%	?	-0.9%	11.6µM*	?	-0.9%
Cc1ccc(S(=O)(=O)Nc2ccc(NC(=O)c3ccc(F)cc3)cc2)cc1	-0.4%	9.6%	-8.9%	i	i	-116.1%
COc1ccc(-c2noc(CCC(=O)NCc3ccc(OC)cc3OC)n2)cc1	/	/	/	i	i	/
COc1cc(NC(=S)N2CCN(Cc3ccccc3)CC2)cc(OC)c1	-1.4%	?	?	i	i	5.4%
Cc1cc(=O)n(Cc2cccc(Cl)c2)c2c1c(C)nn2C	/	/	/	i	i	/
SMILES	MCF10A rerep	RORgamma inh	VP16 counter	KB-V1 MDR tox	KB-3-1 tox	SW480 rereplic
C(=C\c1ccccc1)/CN1CCN(C(c2ccccc2)c2ccccc2)CC1	?	2.0%	0.2%	i	i	0.3%
CCOC(=O)COc1c(Cl)cc(C2NC(=S)NC(c3ccccc3)=C2C(C)=O)cc1OCC (configuration not stated)	-5.4%	3.55µM*	3.16µM*	i	i	0.1%
COc1ccc(NC(=O)c2c(NCc3ccc(N(C)C)cc3)sc3c2CCC3)cc1	/	/	/	i	i	/
Cc1cccc(NC(=O)C2CCN(S(=O)(=O)c3ccc(F)cc3)CC2)c1C	/	/	/	?	i	/
CCOC(=O)N1CCN(C(=O)c2cc(COc3ccc4ncccc4c3)on2)CC1	?	?	7.08µM*	?	?	17.7%
COc1ccc(N2C(=O)CC(N(CCc3ccc(OC)c(OC)c3)C(=S)Nc3ccccc3)C2=O)cc1 (configuration not stated)	?	?	0.794µM*	i	i	1.3%
O=C(Nc1ccc(Cl)c(Cl)c1)c1cc(S(=O)(=O)N2CCN(c3cccc(Cl)c3)CC2)ccc1F	/	/	/	i	i	/
Cc1ccc(N(CCC(=O)O)S(=O)(=O)c2ccccc2)cc1	2.7%	-8.9%	-2.3%	i	i	-1.7%
Cc1[nH]n(-c2ccc([N+](=O)[O-])cc2)c(=O)c1C=NCCN1CCN(C(=O)c2ccc(F)cc2)CC1	4.7%	18.2%	0.2%	i	i	-15.6%
O=C(N/N=C\C=C\c1ccc([N+](=O)[O-])o1)c1cccs1	8.2µM*	7.94µM*	11.2µM*	i	i	11.6µM*
CCOC(=O)N1CCC(NC(=O)CN(c2ccc(C(C)C)cc2)S(=O)(=O)c2c(C)nn(C)c2C)CC1	6.3%	14.9%	-3.5%	i	?	-1.3%
O=C(NCCN1CCCC(O)C1)c1cc(COc2cccc(C(F)(F)F)c2)on1 (configuration not stated)	/	/	/	i	i	/
Cc1ccccc1NC(=O)CCn1nc(-c2ccccc2)c2ccccc2c1=O	/	/	/	i	i	/
CCCCn1c(Oc2cccc(C(=O)OC)c2)nc2c1c(=O)n(C)c(=O)n2C	/	/	/	i	i	/
O=C(CN1CCN(Cc2ccccc2)CC1)N/N=C/c1ccc(Br)s1	6.7%	5.62µM*	10µM*	i	i	-15.0%
CCc1ccc(-n2c(=O)c3c4c(sc3n(CC(=O)NCCCOC)c2=O)CCC4)cc1	/	/	/	i	i	/
